Data taken from PubChem BioAssay (NCATS).
Inconclusive results are not listed. Active and inactive are the calls of the source. Calls come from the whole dose curve; as a rule, active = well fitted curve in the direction sought with a large enough effect; inconclusive = small, poorly fitted or top-dose-only effect, or another doubt; inactive = no such curve, though single readings can be large; an effect the other way counts as inactive or inconclusive.

system: not listed separately; test: qHTS Assay for Identification of Small Molecule Antagonists for Thrombopoietin (TPO) Signaling Pathway (AID 918); settings: TPO-dependent cell signaling reporter, antagonist mode; note: potency is the fitted concentration of half-maximal effect; nearly all actives have a fitted effect of over 60% in size
Method in brief: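 Antagonist mode at EC50 TPO (26 pM) in IL-3-free medium; murine Ba/F3 cells with human TPO receptor and GPIIb-promoter luciferase, 24 hrs at 37 C before luminescent detection.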

Compound | Potency
O=C1NCN(c2ccccc2)C12CCN(CCCC(c1ccc(F)cc1)c1ccc(F)cc1)CC2 | 12.6 µM (active)
COCC(=O)O[C@]1(CCN(C)CCCc2nc3ccccc3[nH]2)CCc2cc(F)ccc2[C@@H]1C(C)C | 12.6 µM (active)
COC(=O)[C@H]1[C@H]2C[C@@H]3c4[nH]c5cc(OC)ccc5c4CCN3C[C@H]2C[C@@H](OC(=O)c2cc(OC)c(OC)c(OC)c2)[C@@H]1OC | 31.6 µM (active)
COc1cc(C(=O)OCCCN2CCCN(CCCOC(=O)c3cc(OC)c(OC)c(OC)c3)CC2)cc(OC)c1OC | 10 µM (active)

system: not listed separately; test: Cell Viability - LYMP2-001 (AID 921); settings: LYMP2-001 lymphoblastoid cell viability; series mostly up to 92.2 µM; activity change, negative = cytotoxic: at the top concentration;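 note: 0% = DMSO only and full inhibition = tetraoctylammonium bromide control wells; nearly all actives have a fitted effect of over 70% in size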
Method in brief: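 Human lymphoblastoid cells (Coriell), 2500 per well, were preincubated 5 hr at 37 C, then exposed to compounds in complete medium for 24 hr at 37 C. Cellular ATP was read by CellTiter-Glo luminescence; AC50 from Hill fits of concentration-response data.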

Compound | activity change, negative = cytotoxic
COC(=O)[C@H]1[C@H]2C[C@@H]3c4[nH]c5cc(OC)ccc5c4CCN3C[C@H]2C[C@@H](OC(=O)c2cc(OC)c(OC)c(OC)c2)[C@@H]1OC | -77.8% (inactive)
CCCCOCCOCCOCc1cc2c(cc1CCC)OCO2 | -8.34% (inactive)
NC(=Nc1ccccc1)Nc1ccccc1 | -6.85% (inactive)

biological target: Muscarinic acetylcholine receptor M1 (Rattus norvegicus) (UniProt P08482); test: qHTS Assay for Antagonists of Acetylcholine Muscarinic M1 Receptor: Kinetic Measurement of Intracellular Calcium Response (AID 943); settings: M1-expressing cells, kinetic intracellular calcium fluorescence; series mostly up to 35.3 µM; activity change, negative = inhibition: at the top concentration; note: nearly all actives have a fitted effect of over 75% in size; note: potency is the fitted concentration of half-maximal effect;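 for activity change, negative = inhibition: Fluo-4 calcium signal as peak divided by basal fluorescence over 4 min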
Sequence (P08482 whole entry, looked up): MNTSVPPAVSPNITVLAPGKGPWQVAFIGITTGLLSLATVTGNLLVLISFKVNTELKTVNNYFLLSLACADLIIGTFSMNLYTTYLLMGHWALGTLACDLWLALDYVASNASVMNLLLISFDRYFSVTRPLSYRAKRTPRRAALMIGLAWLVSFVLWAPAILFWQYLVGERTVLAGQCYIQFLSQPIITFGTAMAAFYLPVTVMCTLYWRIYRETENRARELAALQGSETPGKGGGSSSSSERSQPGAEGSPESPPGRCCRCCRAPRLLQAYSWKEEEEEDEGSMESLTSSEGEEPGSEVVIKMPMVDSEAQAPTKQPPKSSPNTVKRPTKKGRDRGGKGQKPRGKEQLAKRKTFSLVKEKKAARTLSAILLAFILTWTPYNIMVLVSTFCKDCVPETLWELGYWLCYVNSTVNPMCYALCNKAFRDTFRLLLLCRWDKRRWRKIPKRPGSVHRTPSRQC
Method in brief: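 Quantitative HTS in CHO-M1 (rat receptor) cells: 10 min compound exposure ahead of 100 nM carbachol, Fluo-4 fluorescence followed 4 min, value expressed as peak-to-basal ratio.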

Compound | Potency | activity change, negative = inhibition
COc1cc(C(=O)OCCCN2CCCN(CCCOC(=O)c3cc(OC)c(OC)c(OC)c3)CC2)cc(OC)c1OC | 0.316 µM (active) | –
c1cc(CN2CCCCC2)cc(OCCCNc2nc3ccccc3s2)c1 | 8.91 µM (active) | –
c1cnc(N2CCN(Cc3ccc4c(c3)OCO4)CC2)nc1 | 14.1 µM (active) | –
CCOC(=O)c1cnc2c(cnn2CC)c1NN=C(C)C | – | -43.6% (inactive)
CCC(=O)c1ccc2c(c1)N(CCCN(C)C)c1ccccc1S2 | 0.398 µM (active) | –
COC(=O)[C@@H](N)Cc1ccc(O)c(O)c1 | – | -37.3% (inactive)
CC1=C(C)C(=O)C(CCCCC#CCCCC#CCO)=C(C)C1=O | – | -37% (inactive)

biological target: Muscarinic acetylcholine receptor M1 (Rattus norvegicus) (UniProt P08482); test: qHTS Assay for Antagonists of Acetylcholine Muscarinic M1 Receptor: Measurement of IP-One Response (AID 944); settings: CHO-M1 cells, IP-One HTRF, antagonist mode; series mostly up to 46.1 µM; activity change, negative = inhibition: at the top concentration; note: nearly all actives have a fitted effect of over 75% in size; note: potency is the fitted concentration of half-maximal effect
Method in brief: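 Antagonism was measured as loss of carbachol-driven (EC80) IP1 accumulation in CHO cells carrying rat M1, using a homogeneous IP-One TR-FRET kit read at 620 and 665 nm.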

Compound | activity change, negative = inhibition | Potency
CCc1c(C)[nH]c2c1C(=O)C(CN1CCOCC1)CC2 (stereo unspecified) | -56.6% (inactive) | –
CCNC(=O)N1CCN(CCCC(c2ccc(F)cc2)c2ccc(F)cc2)CC1 | – | 17.8 µM (active)
COC(=O)[C@H]1[C@H]2C[C@@H]3c4[nH]c5cc(OC)ccc5c4CCN3C[C@H]2C[C@@H](OC(=O)c2cc(OC)c(OC)c(OC)c2)[C@@H]1OC | – | 8.91 µM (active)
COc1cc(C(=O)OCCCN2CCCN(CCCOC(=O)c3cc(OC)c(OC)c(OC)c3)CC2)cc(OC)c1OC | – | 4.47 µM (active)
c1cc(CN2CCCCC2)cc(OCCCNc2nc3ccccc3s2)c1 | – | 14.1 µM (active)
CCCCNc1c(C(=O)OCC)c(C)nc2c1cnn2CC | -40.2% (inactive) | –
Cc1nc2c([nH]1)c(=O)n(C)c(=O)n2Cc1ccco1 | -34.1% (inactive) | –
CCC(=O)c1ccc2c(c1)N(CCCN(C)C)c1ccccc1S2 | – | 1.41 µM (active)
NC(N)=NC(=O)Cc1c(Cl)cccc1Cl | -39.7% (inactive) | –
CC(=O)Oc1cc(C(C)C)c(OCCN(C)C)cc1C | – | 12.6 µM (active)

biological target: Pyruvate kinase (Leishmania mexicana) (UniProt Q27686); test: qHTS Validation Assay for Inhibitors of Leishmania Mexicana Pyruvate Kinase (AID 945);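 note: 0% = DMSO only neutral control wells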; settings: purified L. mexicana pyruvate kinase, enzyme activity, E451W mutant enzyme; series mostly up to 57.5 µM; activity change, negative = inhibition: at the top concentration
Sequence (Q27686 2-499 E452W): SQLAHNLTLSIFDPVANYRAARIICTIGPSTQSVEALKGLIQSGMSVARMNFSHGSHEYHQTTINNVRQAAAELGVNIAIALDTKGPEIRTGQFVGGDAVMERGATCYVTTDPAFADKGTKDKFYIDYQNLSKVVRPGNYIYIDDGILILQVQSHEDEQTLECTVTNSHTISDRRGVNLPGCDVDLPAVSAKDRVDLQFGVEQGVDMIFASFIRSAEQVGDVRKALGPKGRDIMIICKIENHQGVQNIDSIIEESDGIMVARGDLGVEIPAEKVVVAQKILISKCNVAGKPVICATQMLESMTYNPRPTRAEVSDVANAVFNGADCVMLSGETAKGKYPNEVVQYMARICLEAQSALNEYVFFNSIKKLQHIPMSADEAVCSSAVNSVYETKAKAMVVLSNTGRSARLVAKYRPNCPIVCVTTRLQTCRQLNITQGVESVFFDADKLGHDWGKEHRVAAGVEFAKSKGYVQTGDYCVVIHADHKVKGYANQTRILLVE
Method in brief: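 Eight-point qHTS titrations; enzyme 0.2 nM LmPYK (E451W mutant); substrates 0.5 mM PEP, 0.1 mM ADP; 7 mM MgCl2; 1 h room temperature; PKLight luminescence normalized to neutral control.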

Compound | activity change, negative = inhibition
CCc1c(C)[nH]c2c1C(=O)C(CN1CCOCC1)CC2 (stereo unspecified) | -1.96% (inactive)
CN(C)CC/C=C1\c2ccccc2COc2ccccc21 | 9.57% (inactive)
O=C1NCN(c2ccccc2)C12CCN(CCCC(c1ccc(F)cc1)c1ccc(F)cc1)CC2 | -8.06% (inactive)
C[C@]12CCC(=O)C=C1CC[C@@H]1[C@@H]2CC[C@@]2(C)[C@H]1CC[C@]2(O)C(=O)CO | -5.25% (inactive)
C[C@]12C=CC(=O)C=C1CC[C@H]1[C@@H]3C[C@@H](O)[C@](O)(C(=O)CO)[C@@]3(C)C[C@H](O)[C@@]12F | 4.78% (inactive)
CSc1ccc(C(=O)c2[nH]c(=O)[nH]c2C)cc1 | -9.84% (inactive)
COCC(=O)O[C@]1(CCN(C)CCCc2nc3ccccc3[nH]2)CCc2cc(F)ccc2[C@@H]1C(C)C | -6.08% (inactive)
CCNC(=O)N1CCN(CCCC(c2ccc(F)cc2)c2ccc(F)cc2)CC1 | 5.44% (inactive)
C[N+](C)(C)CCCCCCCCCC[N+](C)(C)C | 4.99% (inactive)
Brc1c(NC2=NCCN2)ccc2nccnc12 | 5.07% (inactive)
C[C@H](CS)C(=O)N1CCC[C@H]1C(=O)O | 4.93% (inactive)
COC(=O)[C@H]1[C@H]2C[C@@H]3c4[nH]c5cc(OC)ccc5c4CCN3C[C@H]2C[C@@H](OC(=O)c2cc(OC)c(OC)c(OC)c2)[C@@H]1OC | 4.3% (inactive)
C[C@]12CCC(=O)C=C1CC[C@@H]1[C@@H]2C(=O)C[C@@]2(C)[C@H]1CC[C@]2(O)C(=O)CO | -7.51% (inactive)
COc1cc(C(=O)OCCCN2CCCN(CCCOC(=O)c3cc(OC)c(OC)c(OC)c3)CC2)cc(OC)c1OC | -15.5% (inactive)
c1cc(CN2CCCCC2)cc(OCCCNc2nc3ccccc3s2)c1 | -8.73% (inactive)
c1cnc(N2CCN(Cc3ccc4c(c3)OCO4)CC2)nc1 | 1.02% (inactive)

Compound | activity change, negative = inhibition
CCCCNc1c(C(=O)OCC)c(C)nc2c1cnn2CC | -8.69% (inactive)
CCN1CCc2nc(N)oc2CC1 | 8.56% (inactive)
CCOC(=O)c1cnc2c(cnn2CC)c1NN=C(C)C | 3.78% (inactive)
Cc1nc2c([nH]1)c(=O)n(C)c(=O)n2Cc1ccco1 | 5.61% (inactive)
CN(C(=O)CCCOc1ccc2[nH]c(=O)ccc2c1)C1CCCCC1 | -12.1% (inactive)
CCC(=O)c1ccc2c(c1)N(CCCN(C)C)c1ccccc1S2 | 3.78% (inactive)
COC(=O)[C@@H](N)Cc1ccc(O)c(O)c1 | 7% (inactive)
NCCCNCCSP(=O)(O)O | -3.53% (inactive)
CC1=C(C)C(=O)C(CCCCC#CCCCC#CCO)=C(C)C1=O | -9.31% (inactive)
COc1cc2c(cc1OC)-c1cc(=Nc3c(C)cc(C)cc3C)n(C)c(=O)n1CC2 | -4.12% (inactive)
O=C1CC2(CCCC2)CC(=O)N1CCCCN1CCN(c2ncccn2)CC1 | 8.65% (inactive)
C(=C\c1ccccc1)/CN1CCN(C(c2ccccc2)c2ccccc2)CC1 | -3.3% (inactive)
C#CCN(C)CCCOc1ccc(Cl)cc1Cl | -15.7% (inactive)
C[N+](C)(C)CCOC(=O)CCC(=O)OCC[N+](C)(C)C | -8.69% (inactive)
NC(N)=NC(=O)Cc1c(Cl)cccc1Cl | 7.33% (inactive)
CC(=O)Oc1cc(C(C)C)c(OCCN(C)C)cc1C | 1.27% (inactive)
